# This is one part of a sample in which the strongest signals are shown more often than they occur.
# Assays:
# Experiment in all cases: glycan array binding signal (z-score within array); higher = stronger binding
# Conditions in all cases: glycan notation: IUPAC condensed, linker removed
# [1] = molecular target: Fuc(a1-2)Gal(b1-3)GalNAc(b1-3)Gal
# How it was run: (§1)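 Glycan array binding is given as a within-array Z-score, which can be read as non-binding when negative. The arrays, 3228 of them, came from the Consortium for Functional Glycomics database and were retained only where the protein sequence was available. Z-scores were averaged across arrays of the same protein sequence at different concentrations or buffers and across linkers.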
# [2] = molecular target: Fuc(a1-2)Gal(b1-4)GlcNAc(b1-3)Gal(b1-4)GlcNAc(b1-3)Gal(b1-4)GlcNAc
# How it was run: as §1
# [3] = molecular target: Fuc(a1-2)[GalNAc(a1-3)]Gal(b1-4)[Fuc(a1-3)]GlcNAc
# How it was run: as §1
# [4] = molecular target: Fuc(a1-3)[Gal(b1-4)]GlcNAc(b1-4)Gal(b1-4)[Fuc(a1-3)]GlcNAc(b1-4)Gal(b1-4)[Fuc(a1-3)]GlcNAc
# How it was run: as §1
# [5] = molecular target: Fuc(a1-3)[Gal3S(b1-4)]GlcNAc6S
# How it was run: as §1
# Fuc(a1-4)GlcNAc = molecular target: Fuc(a1-4)GlcNAc
# How it was run: as §1
# Gal(a1-6)Glc = molecular target: Gal(a1-6)Glc
# How it was run: as §1
# [6] = molecular target: Gal(b1-3)[Neu5Ac(a2-6)]GalNAc
# How it was run: as §1
# [7] = molecular target: Gal(b1-4)GalNAc(b1-3)[Fuc(a1-2)]Gal(b1-4)GlcNAc
# How it was run: as §1
# Gal3S(b1-4)Glc6S = molecular target: Gal3S(b1-4)Glc6S
# How it was run: as §1
# Gal3S6S(b1-4)GlcNAc6S = molecular target: Gal3S6S(b1-4)GlcNAc6S
# How it was run: as §1
# Gal4S(b1-4)GlcNAc = molecular target: Gal4S(b1-4)GlcNAc
# How it was run: as §1
# Gal6S(b1-4)Glc6S = molecular target: Gal6S(b1-4)Glc6S
# How it was run: as §1
# [8] = molecular target: Man(a1-2)Man(a1-2)Man(a1-3)[Man(a1-2)Man(a1-3)[Man(a1-2)Man(a1-6)]Man(a1-6)]Man(b1-4)GlcNAc(b1-4)GlcNAc
# How it was run: as §1
# [9] = molecular target: Man(a1-2)Man(a1-2)Man(a1-6)[Man(a1-3)]Man
# How it was run: as §1
# [10] = molecular target: Man(a1-2)Man(a1-3)[Man(a1-6)]Man(a1-6)[Man(a1-2)Man(a1-3)]Man(b1-4)GlcNAc(b1-4)GlcNAc
# How it was run: as §1
# [11] = molecular target: Neu5Ac(a2-3)[GalNAc(b1-4)]Gal(b1-4)GlcNAc
# How it was run: as §1
# [12] = molecular target: Neu5Ac(a2-8)Neu5Ac(a2-3)[GalNAc(b1-4)]Gal(b1-4)Glc
# How it was run: as §1
# [13] = molecular target: Neu5Ac(a2-8)Neu5Ac(a2-8)Neu5Ac(a2-3)Gal(b1-4)Glc
# How it was run: as §1
# [14] = molecular target: Neu5Gc(a2-3)Gal(b1-4)GlcNAc
# How it was run: as §1
# [15] = molecular target: Fuc(a1-2)Gal(b1-3)GalNAc(b1-3)Gal(b1-4)Glc
# How it was run: as §1
# [16] = molecular target: Fuc(a1-2)Gal(b1-4)[Fuc(a1-3)]GlcNAc
# How it was run: as §1
# Fuc(a1-3)GlcNAc = molecular target: Fuc(a1-3)GlcNAc
# How it was run: as §1
# [17] = molecular target: Gal(b1-3)GalNAc(b1-3)Gal(b1-4)GlcNAc
# How it was run: as §1
# [18] = molecular target: Gal(b1-4)GlcNAc(b1-2)Man(a1-3)[Gal(b1-4)GlcNAc(b1-2)Man(a1-6)]Man(b1-4)GlcNAc(b1-4)GlcNAc
# How it was run: as §1
# Gal3S6S(b1-4)GlcNAc = molecular target: Gal3S6S(b1-4)GlcNAc
# How it was run: as §1
# [19] = molecular target: GlcNAc(b1-3)Gal(b1-3)GalNAc
# How it was run: as §1
# GlcNAc(b1-3)Gal(b1-4)Glc = molecular target: GlcNAc(b1-3)Gal(b1-4)Glc
# How it was run: as §1
# [20] = molecular target: GlcNAc(b1-3)Gal(b1-4)GlcNAc(b1-3)Gal(b1-4)GlcNAc
# How it was run: as §1
# [21] = molecular target: GlcNAc(b1-3)[GlcNAc(b1-6)]GlcNAc
# How it was run: as §1
# [22] = molecular target: GlcNAc(b1-4)Gal(b1-4)GlcNAc
# How it was run: as §1
# [23] = molecular target: Man(a1-2)Man(a1-3)[Man(a1-3)[Man(a1-6)]Man(a1-6)]Man(b1-4)GlcNAc(b1-4)GlcNAc
# How it was run: as §1
# Man(a1-3)[Man(a1-6)]Man = molecular target: Man(a1-3)[Man(a1-6)]Man
# How it was run: as §1
# [24] = molecular target: Neu5Ac(a2-3)Gal(b1-4)GlcNAc(b1-3)Gal(b1-4)GlcNAc
# How it was run: as §1
# [25] = molecular target: Neu5Ac(a2-3)Gal(b1-4)[Fuc(a1-3)]GlcNAc6S
# How it was run: as §1
# Neu5Ac(a2-3)GalNAc = molecular target: Neu5Ac(a2-3)GalNAc
# How it was run: as §1
# [26] = molecular target: Neu5Ac(a2-3)[GalNAc(b1-4)]Gal(b1-4)Glc
# How it was run: as §1
# [27] = molecular target: Neu5Ac(a2-6)Gal(b1-4)GlcNAc(b1-2)Man(a1-3)[Neu5Ac(a2-6)Gal(b1-4)GlcNAc(b1-2)Man(a1-6)]Man(b1-4)GlcNAc(b1-4)GlcNAc
# How it was run: as §1
# [28] = molecular target: Neu5Ac(a2-6)Gal(b1-4)GlcNAc6S
# How it was run: as §1
# [29] = molecular target: Neu5Ac(a2-8)Neu5Ac(a2-3)Gal(b1-4)Glc
# How it was run: as §1
Binder,glycan array binding signal (z-score) [1],glycan array binding signal (z-score) [2],glycan array binding signal (z-score) [3],glycan array binding signal (z-score) [4],glycan array binding signal (z-score) [5],glycan array binding signal (z-score) (Fuc(a1-4)GlcNAc),glycan array binding signal (z-score) (Gal(a1-6)Glc),glycan array binding signal (z-score) [6],glycan array binding signal (z-score) [7],glycan array binding signal (z-score) (Gal3S(b1-4)Glc6S),glycan array binding signal (z-score) (Gal3S6S(b1-4)GlcNAc6S),glycan array binding signal (z-score) (Gal4S(b1-4)GlcNAc),glycan array binding signal (z-score) (Gal6S(b1-4)Glc6S),glycan array binding signal (z-score) [8],glycan array binding signal (z-score) [9],glycan array binding signal (z-score) [10],glycan array binding signal (z-score) [11],glycan array binding signal (z-score) [12],glycan array binding signal (z-score) [13],glycan array binding signal (z-score) [14],glycan array binding signal (z-score) [15],glycan array binding signal (z-score) [16],glycan array binding signal (z-score) (Fuc(a1-3)GlcNAc),glycan array binding signal (z-score) [17],glycan array binding signal (z-score) [18],glycan array binding signal (z-score) (Gal3S6S(b1-4)GlcNAc),glycan array binding signal (z-score) [19],glycan array binding signal (z-score) (GlcNAc(b1-3)Gal(b1-4)Glc),glycan array binding signal (z-score) [20],glycan array binding signal (z-score) [21],glycan array binding signal (z-score) [22],glycan array binding signal (z-score) [23],glycan array binding signal (z-score) (Man(a1-3)[Man(a1-6)]Man),glycan array binding signal (z-score) [24],glycan array binding signal (z-score) [25],glycan array binding signal (z-score) (Neu5Ac(a2-3)GalNAc),glycan array binding signal (z-score) [26],glycan array binding signal (z-score) [27],glycan array binding signal (z-score) [28],glycan array binding signal (z-score) [29]
"PEB3 Cj0289c (Campylobacter jejuni), Q9PIK7 (protein) MDVNLYGPGGPHTALKDIANKYSEKTGVKVNVNFGPQATWFEKAKKDADILFGASDQSALAIASDFGKDFNVSKIKPLYFREAIILTQKGNPLKIKGLKDLANKKVRIVVPEGAGKSNTSGTGVWEDMIGRTQDIKTIQNFRNNIVAFVPNSGSARKLFAQDQADAWITWIDWSKSNPDIGTAVAIEKDLVVYRTFNVIAKEGASKETQDFIAYLSSKEAKEIFKKYGWRE",1.6,-0.33,-0.226,-0.441,0.228,-0.029,1.25,-0.409,-0.381,1.38,2.8,0.039,1.36,-0.256,-0.192,-0.25,-0.332,-0.28,-0.456,-0.272,–,–,–,–,–,–,–,–,–,–,–,–,–,–,–,–,–,–,–,–
"X56-1 (Clostridium perfringens), P26831 (protein) MGSSHHHHHHSSGLVPRGSHMASDPNRIIATYISNRQDAPTGNPDNIFDNNASTELVYKNPNRIDVGTYVGVKYSNPITLNNVEFLMGANSNPNDTMQKAKIQYTVDGREWIDLEEGVEYTMPGAIKVENLDLKVRGVRLIATEARENTWLGVRDINVNKKEDSNSGVEF",0.726,–,–,–,–,–,–,–,–,–,–,–,–,–,–,–,–,–,–,–,0.136,0.085,-0.245,0.197,5.94,-0.196,0.035,-0.355,-0.172,-0.276,-0.371,-0.387,-0.231,9.11,1.06,-0.264,-0.338,-0.264,-0.039,0.954

# Source: the supplement of paper PMC8728848
